This assay concerns MCF7 breast. Put plainly: NCI-60 one-dose screen, 48 h (100 = growth as untreated, 0 = no growth, -100 = all killed). Conditions: 10 µM unless noted.

Molecules are shown by their SMILES. “And” between values parts separate entries of the source, which are not always exact repeats. Equal entries are not always repeated. Compounds without any hit were thinned out: in the full panel of roughly 83,000, 20% have a hit.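 Step 1: grow cells in 96-well plates. Step 2: add test compound at a single concentration. Step 3: incubate 48 h. Step 4: record percent growth.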 The source made the active and inactive calls. How the source made its calls: active means growth percent below 10; inactive means the rest.

As for `Cc1ccc2c(/C=C/c3ccc(N(C)C)cc3)ccc(C(C)C)cc1-2`, the growth is 57.7% [100 µM] (inactive) and 75.6% [100 µM] (inactive).

For `CC1(C)Oc2ccc3c(=O)cc(-c4ccc(F)cc4)oc3c2C1C(=O)O` (stereo not given), the growth is 86.7% [100 µM] (inactive) and 80.6% [100 µM] (inactive).

For `COc1ccc(-c2nc3ccccc3c(=S)n2OC(C)=O)cc1`, the growth is 8.58% [25 µM] (active) and -23% [25 µM] (active).

In the case of `CC(C)CCCC(C)[C@H]1CC[C@H]2[C@@H]3CC[C@H]4C[C@@H](CCC=C(c5cc(Cl)c(O)c(C(=O)O)c5)c5cc(Cl)c(O)c(C(=O)O)c5)CC[C@]4(C)[C@H]3CC[C@]12C` (stereo not given in full) (tested in a mixture with another compound), the growth was 97.3% [50 µM] (inactive).

For the compound `COc1cc(Oc2c(C)c(Cl)c(OC)c(Cl)c2OC)c2c(c1Cl)COC2=O`, the growth is -6.77% [100 µM] (active) and -26.7% [100 µM] (active).

In the case of `C/C(=C\COc1cc(O)c2c(c1)C(=O)c1cc(C)cc(O)c1C2=O)CCC1OC1(C)C` (stereo not given), the growth was 20.6% [100 µM] (inactive) and 2.66% [100 µM] (active).

On to `CC(=O)C1=C(C)N2C(=NC3=C(CCc4ccccc43)C2c2cccc(Br)c2)S1` (stereo not given), for which the growth is 35.9% [100 µM] (inactive) and 33.8% [100 µM] (inactive).

Consider `CC(C)C1OC(N)=C(C#N)C1(C#N)C#N` (stereo not given), for which the growth was 12.9% [100 µM] (inactive) and 2.2% [100 µM] (active).

With `COc1c(O)ccc(C2=Cc3ccc(O)cc3OC2)c1OC`, the growth is -13.9% [100 µM] (active) and -13.3% [100 µM] (active).

Turning to `CCC(C)C1(O)OC2CC3(C)OC(=CC3=O)/C(C)=C\C3OC(=O)C1(C)C32` (stereo not given), the growth is -50% [100 µM] (active) and -100% [100 µM] (active).

Take `CC(=Nc1ccncc1)C(C)=Nc1ccncc1`: the growth is -47.5% [100 µM] (active) and -27.7% [100 µM] (active).

As for `COC(=O)C(Cc1nc2ccccc2[nH]c1=O)C(=O)C(=O)Nc1cc(C(F)(F)F)ccc1Cl` (stereo not given), the growth is -91.8% [100 µM] (active) and 0% [100 µM] (active).

As to `COC(=O)C(C(=O)C(=O)NC1Nc2ccc(C)cc2S1)c1nc2ccc(Cl)cc2[nH]c1=O` (stereo not given), the growth is 79.7% [100 µM] (inactive) and 65.5% [100 µM] (inactive).

For the compound `C[C@@H]1C[C@](O)([C@@H](C)Cl)C(=O)O[C@@H]2CCN3CC=C(COC(=O)[C@]1(C)O)[C@H]23`, the growth is 82.2% [100 µM] (inactive) and 71.5% [100 µM] (inactive).

`Cc1ccc(/C=N/Nc2ccccn2)s1`: the growth is 13.4% [100 µM] (inactive) and 0.177% [100 µM] (active).

Consider `O=C(NC1=NC2C=CC([N+](=O)[O-])=CC2S1)C(=O)Nn1c(=S)[nH]c2ccccc2c1=O` (stereo not given), for which the growth is 52.7% [100 µM] (inactive) and 8.91% [100 µM] (active).

`COc1ccc(C)cc1NC(=S)C#N`: the growth is 77.9% [100 µM] (inactive) and 4.98% [100 µM] (active).

Turning to `Cc1ccc2c(sc(-c3ccc4c(c3)sc(-c3ccc5c(c3)sc(-c3ccc(N(C)C)cc3)[n+]5C)[n+]4C)[n+]2C)c1S(=O)(=O)O` (tested in a mixture with another compound), the growth was 35.5% [100 µM] (inactive) and -81.2% [100 µM] (active).

For `CNC(=S)c1nnsc1N`, the growth was 19% [100 µM] (inactive) and 0.417% [100 µM] (active).

In the case of `Clc1ccc(C2C3COc4ccccc4C3=NN2c2ccccc2)cc1` (stereo not given), the growth is 12.9% [100 µM] (inactive) and -27.8% [100 µM] (active).

Turning to `O=C(O)c1n[nH]nc1Cl`, the growth was 94.1% [100 µM] (inactive) and 80.7% [100 µM] (inactive).

As for `COc1ccc(N=C(C)C(C)=Nc2ccc(OC)cc2)cc1`, the growth was 38.9% [100 µM] (inactive) and 11.1% [100 µM] (inactive).

As to `COc1ccc(OC)c(N(CN2C(=O)CCC2C(=O)O)C(C)=O)c1` (stereo not given), the growth is 86% [100 µM] (inactive) and 95.9% [100 µM] (inactive).

Take `COC(=O)C1=CO[C@@H](OC2OC(CO)C(O)C(O)C2O)[C@H]2[C@@H](C)[C@@H](O)[C@@H](O)[C@@H]12` (stereo not given in full): the growth was 95.3% [100 µM] (inactive) and 91.8% [100 µM] (inactive).

`CCCCCCSC[C@H](OC(C)=O)[C@@H](OC(C)=O)[C@@H](OC(C)=O)[C@@H](COC(C)=O)OC(C)=O`: the growth was 28.8% [100 µM] (inactive) and 79.7% [100 µM] (inactive).

Regarding `Cc1ccc(/C=N/Nc2nc3ccccc3s2)s1`, the growth was 2.03% [100 µM] (active) and 4.5% [100 µM] (active).

`C=C1C(=O)OC2CC(C)C3(O)CCC(=O)C3(C)CC12` (stereo not given): the growth is 13.7% [100 µM] (inactive) and 3.19% [100 µM] (active).

Regarding `COc1cc2c(c3c1c(=O)c1ccccc1n3C)C=C([N+](=O)[O-])C(C)(C)O2`, the growth is 9.29% [100 µM] (active) and -100% [100 µM] (active).

Consider `N/N=C(\C(=O)Nc1ccc([N+](=O)[O-])cc1)C(C1=Nc2cc([N+](=O)[O-])ccc2NC1)[N+](=O)[O-]` (stereo not given), for which the growth was 45.9% [100 µM] (inactive) and 33.8% [100 µM] (inactive).

Take `O=C1c2ccccc2-c2c1c1ccccc1c(=O)n2CCO`: the growth is 6.81% [100 µM] (active) and -32.3% [100 µM] (active).

The values above are taken from PubChem BioAssay (NCI).
